Consider 88 compounds from PubChem BioAssay AID1706 (The Scripps Research Institute Molecular Screening Center, 2009).

Screen size: about 290,000 compounds; about 400 (0.14%) were called active. The sample holds actives, similar compounds and a random draw of the others, so the mix is not that of the screen. Values without a mark were called inactive. No stated cut-off is given here; in the data, active means inhibition above about 12%; inactive means the rest.

This assay concerns the target Replicase polyprotein 1ab (Severe acute respiratory syndrome coronavirus) (UniProt P0C6X7). Briefly: blockers of SARS 3CLpro peptide cleavage – biochemical, quenched FRET, primary screen (AID 1706). The following applies: recombinant SARS-CoV 3CLpro, at 6 µM, hits give high values.
Turning to `COc1ccc(C(=O)NCCSc2ccccc2C)cc1`, the inhibition was 6.37%.

Consider `O=C(NCCCn1ccnc1)c1cc2c(s1)CCCC2`, for which the inhibition was -1.18%.

`COc1ccccc1/C=C/C(=O)NC(=S)N1CCOCC1`: the inhibition was 2.02%.

On to `COc1ccc(CCNC(=O)/C(C#N)=C2\N=C(NC(=O)c3cccs3)c3ccccc32)cc1`, for which the inhibition is 1.64%.

In the case of `Cc1ccc(-c2nc(-c3cccnc3)sc2CC(=O)Nc2ccc(C)c(Cl)c2)cc1`, the inhibition is -0.63%.

For the compound `O=C(CN1CCC(NC(=O)Nc2ccccc2)CC1)Nc1cccc([N+](=O)[O-])c1`, the inhibition is -2.45%.

As for `CC(=O)c1ccc(S(=O)(=O)N2CCC(Oc3ccc(-n4cnnn4)cc3)CC2)cc1`, the inhibition is -1.99%.

Consider `O=C(C1CCC(C(=O)N2CCCC2)CC1)N1CCCC1` (stereo not drawn), for which the inhibition was -3.63%.

`CCCCNC(=O)N(O)C1N(/N=C/c2ccccc2O)C(=S)SC1(C)C` (stereo not drawn): the inhibition was 4.34%.

As for `Cc1cc(CNCc2c(C(=O)N(C)Cc3ccccc3)nc3ccccn23)nn1C`, the inhibition is -0.39%.

On to `Cc1ccc(S(=O)(=O)N(CC(=O)NCc2ccco2)c2ccccc2C)cc1`, for which the inhibition was -1.63%.

Regarding `Cc1nn2c(=O)cc(COC(=O)c3ccc(NC(=O)C(C)(C)C)cc3)nc2s1`, the inhibition is -0.62%.

In the case of `O=c1cc(-c2ccccc2)nc(N2CCCCC2)[nH]1`, the inhibition was 3.63%.

Consider `COc1cccc(Cn2cc(/C=N/NC(=O)c3cc(O)cc(O)c3)c3ccccc32)c1`, for which the inhibition was 6.16%.

With `CCN(CC)S(=O)(=O)c1ccc(Cl)c(C(=O)NCCN2CCOCC2)c1`, the inhibition is -0.28%.

As for `O=C(NCc1ccc(F)cc1)C1CCN(C(=O)Nc2ccc(F)cc2)CC1`, the inhibition is 5.05%.

For `CC(=O)c1cc(C#N)c(N2CCCCC2)nc1C`, the inhibition was 5.03%.

Turning to `CC(C)c1ccc(C2C(C(=O)c3ccco3)=C(O)C(=O)N2CC2CCCO2)cc1` (stereo not drawn), the inhibition was -0.41%.

On to `CC(c1cccnc1)N(CCN(C)C)C(=O)Nc1ccc(Cl)c(Cl)c1` (stereo not drawn), for which the inhibition is 2.29%.

With `COc1ccc(Cl)cc1NS(=O)(=O)c1cccc(C(=O)NCC2CCCO2)c1` (stereo not drawn), the inhibition was -1.42%.

As for `CCCCCCCCCCCCN1C(=O)CSC1c1cccnc1` (stereo not drawn), the inhibition is 0.63%.

Regarding `COc1cc(C(=O)NCCOC(=O)c2cccc(N(C)C)c2)cc(OC)c1OC`, the inhibition was 0.81%.

`Cn1c(=O)c(=O)n(C)c2cc(S(=O)(=O)CCC(=O)N3CCCCC3)ccc21`: the inhibition is -7.51%.

As for `CCC(=O)c1cn(CCOc2ccccc2OC)c2ccccc12`, the inhibition is 1.13%.

For `CCOC(=O)c1cc(C(=O)Nc2ccc(S(=O)(=O)Nc3ccc(OC)cc3)cc2)nn1C`, the inhibition was -1.42%.

`COc1ccc(S(=O)(=O)c2c[nH]c(=S)[nH]c2=O)cc1Cl`: the inhibition was -1.78%.

With `O=C(NCc1cccc(C(F)(F)F)c1)c1cccc(S(=O)(=O)N2CCN(Cc3ccccc3)CC2)c1`, the inhibition is 1.65%.

Take `COc1ccc(N2CC(C(=O)NCCS(=O)(=O)N3CCN(c4ccccc4)CC3)CC2=O)cc1` (stereo not drawn): the inhibition is 0.28%.

As to `COc1ccc2[nH]cc(/C=C(/C#N)S(=O)(=O)c3ccccc3)c2c1`, the inhibition is 4.75%.

With `COc1ccc(-c2nn(-c3ccccc3)cc2/C=C\C(=O)Nc2ccc(C(=O)O)cc2)cc1`, the inhibition is 7.15%.

Regarding `O=C(Cc1ccc(Br)cc1)NCCN1CCOCC1`, the inhibition is -3.15%.

With `COc1ccc(C)cc1N(CC(=O)NC(C)c1ccccc1)S(C)(=O)=O` (stereo not drawn), the inhibition is -1.09%.

Consider `COc1cccc(CNS(=O)(=O)c2cc3c(cc2C)n(C)c(=O)c(=O)n3C)c1`, for which the inhibition is 3.5%.

As to `COc1ccccc1N(C(=O)Cn1nnc2ccccc21)C(C(=O)NCc1ccco1)c1ccc(C)o1` (stereo not drawn), the inhibition is 20.2% (active).

Turning to `COc1cccc(CN(C)CC(O)COC(c2ccccc2)c2ccccc2C)c1` (stereo not drawn), the inhibition was -1.74%.

As for `COc1cc(NS(=O)(=O)c2ccc(NC(=S)NC(=O)c3ccc(Br)cc3)cc2)ncn1`, the inhibition was -2.77%.

In the case of `Cc1cc(C(=O)CCl)c(C)n1CC1COc2ccccc2O1` (stereo not drawn), the inhibition is 6.71%.

As for `CC(C)(C)C(=O)NC1CC2CCCC(C1)N2C(=O)Nc1ccccc1F` (stereo not drawn), the inhibition was -4.3%.

Consider `COc1cccc(C(=O)NC(=O)Nc2nc(C)cc(C(F)(F)F)n2)c1`, for which the inhibition is -0.93%.

Regarding `CCc1ccc(N(C(=O)c2csnn2)C(C(=O)NC2CCCCC2)c2ccncc2)cc1` (stereo not drawn), the inhibition is 0.17%.

As for `Cc1cc(C)cc(C(=O)NCCN2CCOCC2)c1`, the inhibition was -2.25%.

Take `CC(C)CCN1CCN(Cc2cn[nH]c2C2CCCCC2)CC1CCO` (stereo not drawn): the inhibition was 1.66%.

As for `O=C(Nc1ccc(S(=O)(=O)N2CCCCC2)cc1)C1CC(=O)N(c2ccc(F)cc2)C1` (stereo not drawn), the inhibition was 1.61%.

Turning to `Cc1cccc[n+]1CC(=O)c1ccccc1`, the inhibition is 3.16%.

Consider `COc1ccccc1CNC(=O)C1CCN(S(=O)(=O)c2ccc3c(c2)OCCO3)CC1`, for which the inhibition was 0.14%.

On to `O=C(Nc1cccc(NC(=O)c2ccccc2[N+](=O)[O-])c1)c1ccccc1Cl`, for which the inhibition is 0.79%.

For the compound `CC1(C)N=C(c2ccccn2)C(C)(C)N1O`, the inhibition is -1.96%.

With `Cc1cccc(C(=O)Nc2nnc(Cc3c[nH]c4ccccc34)s2)c1`, the inhibition is 13.4% (active).

For the compound `Cc1cccc(OCC(=O)Nc2ccc(C(=O)O)cc2NC(=O)COc2cccc(C)c2)c1`, the inhibition is 6.23%.

For the compound `O=C(NCCc1ccccc1Cl)C1CCC(=O)N(CCCc2ccccc2)C1` (stereo not drawn), the inhibition was 0%.

In the case of `Cc1ccc(NS(=O)(=O)c2ccc3c(c2)oc(=O)n3C)c(C)c1`, the inhibition was 8.19%.

As to `Cc1c(C(=O)NCC(c2ccco2)N2CCCC2)oc2ccc(Cl)cc12` (stereo not drawn), the inhibition is -1.9%.

Take `COc1ccc(NC(C(=O)Nc2cccc(C(C)=O)c2)c2ccccc2)cc1` (stereo not drawn): the inhibition was 1.08%.

As to `COCCNC(=O)C(c1ccc(C)o1)N(Cc1ccccc1)C(=O)Cn1nnc2ccccc21` (stereo not drawn), the inhibition was 0.75%.

Consider `C[C@@]12C(=O)N(c3cccc(Br)c3)C(=O)N1[C@H](c1ccc(Cl)cc1)[C@@H]1C(=O)N(C3CCCCC3)C(=O)[C@@H]12`, for which the inhibition is 32.5% (active).

Regarding `CN(C)S(=O)(=O)c1cccc(C(=O)OCC(=O)N2CCCC2=O)c1`, the inhibition was 0.39%.

Consider `O=C(Nc1ccc(Cl)c(Cl)c1)c1ccccc1NC(=O)C1CC=CCC1C(=O)O` (stereo not drawn), for which the inhibition was 4.04%.

In the case of `COc1cc2c(cc1OC)CN(C(=O)c1cc(=O)c3ccccc3o1)CC2`, the inhibition is -3.13%.

`CN1CCN(CC(=O)Nc2cccc([N+](=O)[O-])c2)CC1`: the inhibition is 15.7% (active).

In the case of `COC(=O)c1cc(NC(=O)Cc2ccccc2[N+](=O)[O-])ccc1Cl`, the inhibition is 13.9% (active).

For the compound `Cc1c(C(=O)NCCN2CCOCC2)sc2nc(-c3ccc(F)cc3)cn12`, the inhibition was 3.35%.

Consider `CN(C(=O)CCNC(=O)Cn1ccc2ccccc2c1=O)c1ccc(Br)cc1`, for which the inhibition was 1.62%.

Consider `CN(CC(=O)Nc1cccc(F)c1)CC(=O)Nc1cccc([N+](=O)[O-])c1`, for which the inhibition is 0.23%.

As for `CCNS(=O)(=O)c1ccc(NC(=O)Nc2cccc(C(F)(F)F)c2)cc1`, the inhibition is -1.22%.

With `Cc1cccc(C(=O)Nc2nnc(S(=O)(=O)N3CCCCCC3)s2)c1`, the inhibition is 0.72%.

Consider `Cc1coc2c1c(C)cc1oc(=O)c(CC(=O)NCC(=O)N[C@H](C(=O)O)C(C)C)c(C)c12`, for which the inhibition was 2.83%.

Regarding `CCOc1ccc(OCc2cccc(C(=O)N(CC)CC)c2)cc1`, the inhibition is -3.35%.

For `O=C(COC(=O)CCCNC(=O)c1ccc(Cl)cc1)Nc1cc(Cl)ccc1Cl`, the inhibition is -4.18%.

On to `Cc1cccc(-c2noc(CCC(=O)NC3CCCC3)n2)c1`, for which the inhibition was -2.1%.

With `COc1cccc(CC2(CO)CCCN(Cc3ccc(OC(F)F)cc3)C2)c1` (stereo not drawn), the inhibition is -5.59%.

`CC(Oc1ccccc1)C(=O)Nc1c2c(nn1-c1ccccc1)CS(=O)C2` (stereo not drawn): the inhibition was -1.62%.

As to `O=C1C(=O)N(CC2COc3ccccc3O2)c2ccccc21` (stereo not drawn), the inhibition was 23.4% (active).

Turning to `Cn1nc(-c2ccc(N3CCOCC3)c(NC(=O)c3ccccc3)c2)c2ccccc2c1=O`, the inhibition was -4%.

In the case of `COc1ccc(NC(=O)c2ccccc2[N+](=O)[O-])cc1OC`, the inhibition is 3.06%.

Regarding `COc1ccc(CNC(=O)c2cc(=O)c3c(C)cc(C)cc3o2)cc1`, the inhibition was 6.16%.

For `COc1cc(/C=C(\C#N)c2nc3ccccc3[nH]2)ccc1O`, the inhibition was -3.33%.

Turning to `Cc1ccc(S(=O)(=O)N[C@@H](Cc2ccccc2)C(=O)N2CCC(C(=O)N[C@H](C(=O)O)C(C)O)CC2)cc1` (stereo partly drawn), the inhibition is -4.09%.

With `Cc1cccc2c1N(CCOc1ccccc1)C(=O)C2=O`, the inhibition is 17.8% (active).

In the case of `CC(=O)c1cccc(NC(=S)N2CCCC2)c1`, the inhibition is 0.53%.

On to `C=C(C)COc1ccc(-c2n[nH]c(C)c2-c2ccccc2)c(O)c1`, for which the inhibition was 14.1% (active).

Turning to `COc1ccc(N2CCN(C(=O)CNC(=O)c3ccc(Br)o3)CC2)cc1`, the inhibition is -5.34%.

Turning to `O=C(NC1CCCC1)C(c1ccco1)N(C(=O)c1ccco1)c1ccc(F)cc1` (stereo not drawn), the inhibition was -3.74%.

On to `COC(=O)c1ccc(COC(=O)c2cnc(Cl)c(Cl)c2)cc1`, for which the inhibition is 7.32%.

As to `CCN(CC(=O)NCC(=O)Nc1cccc(C)c1C)Cc1ccccc1`, the inhibition is -2.94%.

In the case of `O=C1c2ccccc2C(=O)N1CCOc1ccc(F)cc1`, the inhibition is -2.34%.

Regarding `COc1ccccc1C(=O)NCc1nnc(SC(C)C(=O)Nc2nccs2)n1C` (stereo not drawn), the inhibition is 1.41%.

With `Cc1cc(C)cc(NS(=O)(=O)Cc2ccccc2)c1`, the inhibition is -7.45%.

With `COc1ccc(NC(=O)CSc2nncc(=O)n2N)cc1OC`, the inhibition is -1.55%.
